Drawing on PubChem BioAssay (NCI), this text covers growth for 9 compounds.

Among the test systems are DU-145 prostate; K-562 leukemia; MALME-3M melanoma; MDA-MB-231 breast; RXF 393 renal; SF-268 CNS; SF-295 CNS; SF-539 CNS; UACC-257 melanoma; M14 melanoma; HCT-15 colon; HT29 colon; SNB-75 CNS; SNB-19 CNS; U251 CNS; PC-3 prostate; SK-MEL-5 melanoma; UACC-62 melanoma; LOX IMVI melanoma; SK-MEL-28 melanoma.
Holding throughout (assay): NCI-60 one-dose screen, 48 h (100 = growth as untreated, 0 = no growth, -100 = all killed)
Holding throughout (settings): 10 µM unless noted

SMILES strings stand for the structures. Compounds without any hit were thinned out: in the full panel of roughly 83,000, 20% have a hit.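 Single-dose data. Exposure time 48 hours. Values below 10 considered active.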 Unmarked numbers belong to inactive results. Calls of active or inactive are those of the source.

In the case of `CCCCCCCCCCCCCC[n+]1cccc(C(N)=O)c1`, the growth in the experiment on DU-145 prostate was 27.8%; with K-562 leukemia it was 9.03% (active); in the experiment with MALME-3M melanoma, -33.9% (active); in the experiment on MDA-MB-231 breast it was -22.9% (active); in the experiment with RXF 393 renal it was -41.4% (active); with SF-268 CNS, -24.2% (active). Further, the growth was -30.9% (active) with SF-295 CNS; -5.92% (active) in the experiment with SF-539 CNS; 24.3% in the experiment on UACC-257 melanoma; -38.8% (active) with M14 melanoma; 67.6% with HCT-15 colon; 0.436% (active) in the experiment with HT29 colon. In addition, the growth in the experiment on SNB-75 CNS was -57.2% (active); with SNB-19 CNS, -69.4% (active); in the experiment on U251 CNS, -72.7% (active); in the experiment on PC-3 prostate, -29% (active); in the experiment on SK-MEL-5 melanoma it was -90.9% (active); in the experiment on UACC-62 melanoma, 1.18% (active). In addition, the results for the growth in the experiment on LOX IMVI melanoma and in the experiment on SK-MEL-28 melanoma were 15.7% and 28.5%, respectively.

As to `C=C(CC(=O)OC)C(C)=O`, the growth with DU-145 prostate is 107%; with K-562 leukemia, 106%; with MALME-3M melanoma, 128%; in the experiment on MDA-MB-231 breast it was 94.8%; in the experiment on RXF 393 renal it was 112%; in the experiment on SF-268 CNS, 106%. The growth with SF-295 CNS was 106%; in the experiment with SF-539 CNS, 120%; in the experiment with UACC-257 melanoma, 118%; with M14 melanoma, 119%; with HCT-15 colon, 117%; with HT29 colon it was 119%. The growth in the experiment on SNB-75 CNS was 110%; with SNB-19 CNS, 103%; with U251 CNS, 116%; in the experiment with PC-3 prostate, 109%; in the experiment on SK-MEL-5 melanoma, 107%; in the experiment with UACC-62 melanoma, 95.4%. The values for the growth in the experiment with LOX IMVI melanoma and with SK-MEL-28 melanoma were 110% and 118%, respectively.

In the case of `O=C(CSc1nc2ccc([N+](=O)[O-])cc2[nH]1)Nc1cccc(Cl)c1`, the growth was 36.3% in the experiment with DU-145 prostate; 16.4% in the experiment on K-562 leukemia; 2.51% (active) in the experiment on MALME-3M melanoma; 41.1% with MDA-MB-231 breast; 44.5% with RXF 393 renal; 24.3% in the experiment on SF-268 CNS. The growth in the experiment with SF-295 CNS was 21.7%; in the experiment with SF-539 CNS it was 45.2%; with UACC-257 melanoma, 15%; with M14 melanoma, 29.4%; in the experiment with HCT-15 colon, 23.3%; with HT29 colon, 21.1%. The growth in the experiment on SNB-75 CNS was 23.9%; in the experiment on SNB-19 CNS, 17.6%; with U251 CNS, 13.6%; with PC-3 prostate, 11.7%; in the experiment on SK-MEL-5 melanoma, 0.349% (active); in the experiment on UACC-62 melanoma it was 8.24% (active). Moreover, the growth in the experiment with LOX IMVI melanoma is 27.7%; in the experiment on SK-MEL-28 melanoma, 28.9%.

`CN(C)Cc1ccc[nH]1`: the growth with DU-145 prostate was 115%; in the experiment on K-562 leukemia it was 113%; in the experiment on MALME-3M melanoma it was 126%; in the experiment with MDA-MB-231 breast it was 77.6%; in the experiment on RXF 393 renal, 95.3%; in the experiment with SF-268 CNS, 103%. In addition, the growth was 90.1% in the experiment with SF-295 CNS; 92.3% with SF-539 CNS; 0.0923% (active) in the experiment with UACC-257 melanoma; 93.2% in the experiment with M14 melanoma; 102% in the experiment on HCT-15 colon; 114% with HT29 colon. Also, the growth in the experiment with SNB-75 CNS was 92.5%; in the experiment with SNB-19 CNS it was 97.7%; in the experiment with U251 CNS it was 108%; in the experiment on PC-3 prostate, 99.2%; in the experiment with SK-MEL-5 melanoma it was 102%; with UACC-62 melanoma, 91.6%. The growth in the experiment with LOX IMVI melanoma is 81.3%; with SK-MEL-28 melanoma, 107%.

Take `Nn1c(Nc2ccc(S(=O)(=O)Nc3ncccn3)cc2)nnc(/C=C/c2c(O)ccc3ccccc23)c1=O`: the growth with DU-145 prostate is 99.7%; with K-562 leukemia, 85.2%; with MALME-3M melanoma, 94.2%; in the experiment with MDA-MB-231 breast it was 71.4%; in the experiment on RXF 393 renal, 106%; in the experiment with SF-268 CNS it was 84.7%. The growth is 100% in the experiment with SF-295 CNS; 102% in the experiment on SF-539 CNS; 94.4% with UACC-257 melanoma; 97.5% with M14 melanoma; 91.3% in the experiment on HCT-15 colon; 105% in the experiment with HT29 colon. The growth with SNB-75 CNS is 92.2%; in the experiment with SNB-19 CNS, 96.8%; in the experiment with U251 CNS it was 85.8%; with PC-3 prostate, 75.4%; in the experiment with SK-MEL-5 melanoma it was 88.2%; in the experiment on UACC-62 melanoma, 84.3%. Also, the growth in the experiment with LOX IMVI melanoma is 84.3%; in the experiment with SK-MEL-28 melanoma, 112%.

On to `COc1ccc(-c2c(C)nn3c(NCCN4CCOCC4)cc(C)nc23)cc1OC`, for which the growth with DU-145 prostate was 106%; in the experiment with K-562 leukemia, 97.8%; in the experiment with MALME-3M melanoma, 96.8%; in the experiment with MDA-MB-231 breast, 86%; in the experiment with RXF 393 renal it was 83.6%; in the experiment on SF-268 CNS, 101%. For the same compound, the growth in the experiment with SF-295 CNS is 82%; with SF-539 CNS, 81.9%; in the experiment with UACC-257 melanoma, 99.9%; with M14 melanoma, 96.3%; in the experiment on HCT-15 colon, 95.1%; with HT29 colon, 94.4%. The growth is 93.2% with SNB-75 CNS; 91.4% in the experiment with SNB-19 CNS; 82.2% with U251 CNS; 89.7% with PC-3 prostate; 97.2% in the experiment with SK-MEL-5 melanoma; 97.6% in the experiment on UACC-62 melanoma. Further, the growth in the experiment with LOX IMVI melanoma was 87.5%; in the experiment on SK-MEL-28 melanoma it was 103%.

Consider `CC1Cc2c(ncnc2-n2cnc3ccccc32)N(C)c2ccccc21` (stereo not given), for which the growth in the experiment on DU-145 prostate is 50.3%; in the experiment on K-562 leukemia, 15.5%; with MALME-3M melanoma, 64.5%; with MDA-MB-231 breast it was 29.4%; with RXF 393 renal, 34%; in the experiment with SF-268 CNS, 49%. Further, the growth was 18.9% with SF-295 CNS; 17% in the experiment on SF-539 CNS; 53.1% with UACC-257 melanoma; 12.9% in the experiment on M14 melanoma; 21.6% with HCT-15 colon; 0.852% (active) in the experiment with HT29 colon. Also, the growth was 43% with SNB-75 CNS; 31.5% in the experiment on SNB-19 CNS; 23.7% in the experiment on U251 CNS; 25.6% with PC-3 prostate; 20.8% in the experiment with SK-MEL-5 melanoma; 30.9% in the experiment on UACC-62 melanoma. Moreover, the growth was 44.9% with LOX IMVI melanoma and 70.4% in the experiment with SK-MEL-28 melanoma.

Regarding `CCCCCCCCCN(CCCCCCCCC)C(C)C(=O)c1ccc2cc(Br)c3ccccc3c2c1` (stereo not given), the growth with DU-145 prostate was 88.6%; with K-562 leukemia, 39.2%; in the experiment with MALME-3M melanoma, 118%; with MDA-MB-231 breast it was 68.9%; with RXF 393 renal, 99.4%; in the experiment with SF-268 CNS, 87.1%. The growth was 100% in the experiment with SF-295 CNS; 81.2% with SF-539 CNS; 98.7% with UACC-257 melanoma; 55.7% with M14 melanoma; 47.1% in the experiment on HCT-15 colon; 30.1% in the experiment on HT29 colon. The growth with SNB-75 CNS is 84.5%; in the experiment on SNB-19 CNS it was 92%; with U251 CNS, 70.9%; with PC-3 prostate, 75.2%; in the experiment on SK-MEL-5 melanoma it was 88.5%; in the experiment on UACC-62 melanoma, 92.8%. Further, the growth in the experiment with LOX IMVI melanoma was 63.9%; in the experiment with SK-MEL-28 melanoma, 109%.

Turning to `Oc1cc(Nc2ccnc3cc(Cl)ccc23)c2ncccc2c1`, the growth with DU-145 prostate was 58.4%; in the experiment with K-562 leukemia it was 76.6%; in the experiment with MALME-3M melanoma, 52%; with MDA-MB-231 breast, 14.8%; in the experiment with RXF 393 renal, 68.6%; in the experiment on SF-268 CNS it was 73.8%. The growth in the experiment with SF-295 CNS is 108%; in the experiment on SF-539 CNS, 93.9%; with UACC-257 melanoma, 82.2%; with M14 melanoma, 75.8%; with HCT-15 colon it was 82%; in the experiment with HT29 colon, 109%. In addition, the growth is 53.2% with SNB-75 CNS; 78.4% in the experiment with SNB-19 CNS; 77.1% with U251 CNS; 59.1% with PC-3 prostate; 79.2% with SK-MEL-5 melanoma; 81.4% in the experiment with UACC-62 melanoma. Further, the growth in the experiment on LOX IMVI melanoma is 72.7%; in the experiment on SK-MEL-28 melanoma, 81.5%.
